Compound activity: PubChem BioAssay, National Center for Advancing Translational Sciences (NCATS)
ERK AVP inh = inhibitors of vasopressin-stimulated ERK signaling pathway. Potency, µM (top dose mostly 57.5 µM), most hits filed as inhibitors. HEK293-V1b, vasopressin-stimulated pERK AlphaScreen. 72,000 compounds, 0.99% hits; note: nearly all actives have a fitted effect of over 55% in size
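HEK293 cells stably expressing V1b receptor, seeded overnight in 1% FBS, were treated with compounds for 30 min at 37C, then stimulated 5 min with 25 nM vasopressin; phospho-ERK read by AlphaScreen SureFire after lysis.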
ALOX15 inhib = inhibitors of human 15-lipoxygenase (ALOX15); P16050; purified 15hLO-1, xylenol orange hydroperoxide absorbance; Potency, µM (highest dose often 57.1 µM), usual class: inhibitors; 74,000 compounds, 1.4% hits; note: nearly all actives have a fitted effect of over 55% in size
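Hydroperoxide formed from arachidonic acid (50 uM) by purified human 15hLO-1 (40 nM) oxidizes ferrous iron, and the ferric-xylenol orange complex is read at 573 versus 405 nm. Compounds were preincubated 15 min; reaction ran 6 min at room temperature.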
Tau fil binding = binds recombinant human tau filaments; recombinant tau filaments, thioflavin S fluorescence, 15 h; filaments grown with octadecylsulfate alongside compound; AID 596; 71,000 compounds, 2% hits; Potency, µM (top dose mostly 57.1 µM);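 note: actives lower thioflavin S fluorescence by blocking filaments or displacing dye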
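Read-out: ThS fluorescence, 450 nm excitation/510 nm emission; lower signal marks blocked filament formation or displaced dye. Tau at 1 uM with 30 uM ODS, 10 uM ThS, 5 mM DTT, 100 mM NaCl, 10 mM HEPES pH 7.4; 15 h, 37 C.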
Caspase-1 inhib = blocks human caspase-1 allosterically or competitively | Potency, µM (titrated, usually from 57.5 µM), hits mostly inhibitors | 75,000 compounds, 0.03% hits | AID 900 | Caspase-1 enzyme, Ac-WEHD-AFC fluorogenic rate
Target sequence (P29466 120-297 limits assumed): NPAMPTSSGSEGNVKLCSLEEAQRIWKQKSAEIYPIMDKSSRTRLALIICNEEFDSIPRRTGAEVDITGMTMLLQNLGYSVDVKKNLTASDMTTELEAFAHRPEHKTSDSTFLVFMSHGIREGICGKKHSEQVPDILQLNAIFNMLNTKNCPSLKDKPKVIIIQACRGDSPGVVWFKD
Target sequence (P29466 317-404 limits assumed): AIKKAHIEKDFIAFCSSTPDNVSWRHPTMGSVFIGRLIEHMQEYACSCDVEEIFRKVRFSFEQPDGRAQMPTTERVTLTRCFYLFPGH
Caspase-7 inhib = allosteric or competitive inhibitors of human caspase-7 | P55210 | recombinant caspase-7, Ac-DEVD-AFC fluorescence rate | Potency, µM (doses to about 57.5 µM), actives largely listed as inhibitors | 75,000 compounds, 0.02% hits; active = well fitted inhibition curve with a large enough effect in the main read-out, with a control signal flat, not every such curve was filed as active; inconclusive = small, poorly fitted or top-dose-only effect, or a change in a side signal
Target sequence (P55210 24-198 limits assumed): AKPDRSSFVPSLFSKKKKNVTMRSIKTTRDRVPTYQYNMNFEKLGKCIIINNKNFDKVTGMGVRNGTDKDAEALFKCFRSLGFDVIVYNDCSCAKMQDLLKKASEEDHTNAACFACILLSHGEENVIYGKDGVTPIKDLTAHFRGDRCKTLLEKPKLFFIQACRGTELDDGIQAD
Target sequence (P55210 207-303 limits assumed): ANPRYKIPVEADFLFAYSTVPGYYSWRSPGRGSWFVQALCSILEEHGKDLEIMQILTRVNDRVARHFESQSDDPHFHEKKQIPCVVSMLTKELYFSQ
Large screens that a line does not name were inactive. Sampled rows, rich in hits. Any-hit rate of the full collection: about 3.9%. Unless noted, calls come from the whole dose curve; as a rule, active = well fitted curve in the direction sought with a large enough effect; inconclusive = small, poorly fitted or top-dose-only effect, or another doubt; inactive = no such curve, though single readings can be large; an effect the other way counts as inactive or inconclusive.

Cc1ccccc1Nc1nnc(SCC(=O)NC(=O)NCc2ccco2)s1	ERK AVP inh inconclusive, ALOX15 inhib 16µM
C[C@H](NC(=O)c1ccc(Cl)c(Cl)c1)c1ccc(-c2ccccc2)cc1	none
Fc1ccc(-c2nc3nc4ccccc4nc3n2Cc2ccco2)cc1	Tau fil binding 16µM
On1onc2c3cc(-c4ccccc4)nc3ccc21	ERK AVP inh 25µM, Tau fil binding 13µM
O=C(c1ccc2c(c1)OCO2)N1CCCC(c2ccccc2)C1 (configuration not stated)	none
CCCc1cc(=O)[nH]c(Nc2ccc(N3CCCCC3)cc2)n1	ERK AVP inh inconclusive, Tau fil binding 25.1µM
C=C(CO)C1Cc2c(ccc3c2OC2COc4cc(OC)c(OC)cc4C2C3=O)O1 (configuration not stated)	ERK AVP inh inconclusive (no result: Tau fil binding)
CCOC(=O)/C(C#N)=C1/CCCCCN1C	none
COc1cc(-c2ccc(N=Nc3ccc4c(S(=O)(=O)O)cc(S(=O)(=O)O)c(N)c4c3O)c(OC)c2)ccc1N=Nc1ccc2c(S(=O)(=O)O)cc(S(=O)(=O)O)c(N)c2c1O	ERK AVP inh 15.8µM, ALOX15 inhib inconclusive, Tau fil binding 12.6µM
CCOC(=O)COc1cccc2c(=O)n(CC(=O)N3CCc4ccccc43)ccc12	Tau fil binding 16µM (no result: ERK AVP inh)
CCN(CC)c1ccc2c(c1)CCCN2	ALOX15 inhib inconclusive, Tau fil binding 25.1µM, Caspase-7 inhib inconclusive (no result: Caspase-1 inhib)
Fc1ccc(-n2c(-c3ccco3)nc3nc4ccccc4nc32)cc1	Tau fil binding 13µM, Caspase-1 inhib inconclusive
CCOC(=O)Cn1c(C)nc2ccccc21	none
O=C(c1cc(C(F)(F)F)cc(C(F)(F)F)c1)N1CCC2(CCCN(c3ccncc3)C2)CC1	none
CCCCCCCCCCCCCCC1CO1 (configuration not stated)	none
CCOC(=O)c1sc(NC(=O)CSc2nnnn2-c2ccc(C)cc2C)nc1C	none
N#CCCn1c(=O)c(CCc2ccccc2)nc2cnc(N3CCOCC3)nc21	ERK AVP inh inconclusive, Caspase-7 inhib inconclusive (no result: Caspase-1 inhib)
C=CCn1c(=N)c(C(=O)NCCCOC)cc2c(=O)n3cccc(C)c3nc21	ERK AVP inh inconclusive, ALOX15 inhib 1.3µM, Caspase-7 inhib inconclusive (no result: Caspase-1 inhib)
c1ccc(CNc2cc(-c3cccnc3)ncn2)cc1	none
c1csc(CNc2ncncc2-c2ccoc2)c1	none
COC(=O)[C@H](C)NC(=O)Nc1ccc(Oc2ccccc2)cc1	ERK AVP inh 25µM
COc1cccc(-c2ccc3ncnc(Nc4ccccc4)c3c2)c1	ERK AVP inh inconclusive
Cc1cc2c3nonc3ccc2n1-c1ccccc1	Caspase-7 inhib inconclusive (no result: Caspase-1 inhib)
CC(=O)c1cccc(NC(=O)Nc2ccc3c(c2)N(C)C(=O)CS3)c1	ERK AVP inh 10µM, ALOX15 inhib inconclusive, Tau fil binding 16µM
CCOc1ccc2nc(COC(=O)c3ccco3)c(C(C)=O)[n+]([O-])c2c1	none
O=C(O)c1cccc(Cl)c1Cl	none
O=S(=O)(O)c1ccc2c(N=Nc3cccc4ccccc34)c(O)c(S(=O)(=O)O)cc2c1	none
CCOc1ccccc1CNC(=O)c1cc2occc2n1C	ERK AVP inh 20µM, ALOX15 inhib 20µM
COC(=O)c1ccc(/C=N/n2cnnc2)cc1	none
Cc1ccc2cc(C#N)c(NCCNC(=O)C3CC3)nc2c1C	ERK AVP inh 25µM, Caspase-7 inhib inconclusive (no result: Caspase-1 inhib)
C[C@@H]1/C=C\CC(=O)OC[C@H](C)C(=O)N[C@@H](Cc2ccccc2)C(=O)OC1	none (no result: Tau fil binding)
O=C(c1cc2ccccc2oc1=O)N1CCN(c2ccc(N3CCOCC3)nn2)CC1	none
Cc1ccc(CNc2ccc(N3CCOCC3)cc2)s1	ALOX15 inhib 16µM
COc1ncc2nc(C)c(=O)n(CCc3ccccc3)c2n1	none
c1ccc(-c2cc3c(ccc4nonc43)nn2)cc1	Tau fil binding 3.2µM
O=[N+]([O-])c1ccc2c(N=Nc3ccc4ccccc4c3O)c(O)cc(S(=O)(=O)O)c2c1	ALOX15 inhib 3.2µM, Tau fil binding 3.2µM
O=C(c1ccccc1)N1CCN(c2ccc(NCc3ccc4c(c3)OCO4)cc2)CC1	ERK AVP inh 20µM, ALOX15 inhib 25µM, Tau fil binding 32µM
O=C(Nc1cccc(F)c1)N1CC[C@@]2(CCCNC2)C1	none
Cn1c(=O)c(-c2cc(F)cc(F)c2)nc2cnc(Oc3cccc(Cl)c3)nc21	ERK AVP inh inconclusive, Tau fil binding 10µM, Caspase-7 inhib inconclusive (no result: Caspase-1 inhib)
OC1CCCN(Cc2ccc3c(c2)Cc2ccccc2-3)C1 (configuration not stated)	none
COc1ccc2c(c1)[C@]1(C)CCC[C@](C)(CO)[C@@H]1CC2	none (no result: ERK AVP inh, ALOX15 inhib, Caspase-1 inhib, Caspase-7 inhib)
COc1ccc(OC)c(-n2c(-c3cccc(O)c3)n[nH]c2=S)c1	ALOX15 inhib 2.5µM
O=C(Nc1cccc(Cn2cccn2)c1)c1cc2c(s1)CCCC2	ERK AVP inh 20µM
CCn1c(=O)c(C(=O)CN2CCCc3ccccc32)c(N)n(Cc2ccccc2)c1=O	Tau fil binding 25.1µM
COc1ccc(Oc2ncc3nc(-c4cc(F)cc(F)c4)c(=O)n(C4CC4)c3n2)cc1	Tau fil binding 20µM, Caspase-7 inhib inconclusive (no result: Caspase-1 inhib)
COc1ccc(CCNC(=O)c2sc(=S)n(C)c2N)cc1	Caspase-1 inhib inconclusive
CNNCc1ccc(C(=O)NC(C)C)cc1	ALOX15 inhib 7.9µM
O=C(Nc1ccccc1)c1ccc(F)c(S(=O)(=O)N2CCOCC2)c1	none
Cc1cc(C)c(C)c(S(=O)(=O)NCCC(=O)O)c1C	none (no result: ERK AVP inh, Tau fil binding)
CCOC(=O)c1c(C)oc2c1c(C(c1cccnc1)N1CCN(C)CC1)c(O)c1ccccc12 (configuration not stated)	none
COCC(C)NC(=O)c1ccc(N(C)C)cc1 (configuration not stated)	none
CCOC(=O)c1c(NC(=O)CSc2n[nH]c(N)n2)sc(CC)c1C	none
CN1CCN(c2ncc3nc(-c4cc(F)cc(F)c4)c(=O)n(C4CC4)c3n2)CC1	ERK AVP inh inconclusive, Tau fil binding 16µM, Caspase-7 inhib inconclusive (no result: Caspase-1 inhib)
Cc1cccc(C)c1NC(=O)Nc1cccs1	ALOX15 inhib 25.1µM
O=C(O)c1[nH]c(=O)[nH]c(=O)c1CN1CCCCC1	none
N#Cc1c(NC(=O)CSCC(=O)O)sc2c1CCCC2	none
O=C(c1ccc2c(c1)OCO2)[C@@H]1[C@@H]2C(=O)N(C3CCCCC3)C(=O)[C@@H]2C2c3ccccc3C=CN21 (some centres not stated)	ERK AVP inh inconclusive, ALOX15 inhib 15.8µM, Tau fil binding inconclusive, Caspase-1 inhib inconclusive
O=c1c(-c2cc(F)cc(F)c2)nc2cnc(N3CCNCC3)nc2n1C1CC1	Caspase-7 inhib inconclusive (no result: Caspase-1 inhib)
CN1CCc2nc(NC(=O)c3cccc(S(=O)(=O)N4CCc5ccccc54)c3)sc2C1	ALOX15 inhib 16µM, Caspase-1 inhib inconclusive, Caspase-7 inhib inconclusive
O=C(CSc1nnc2ccccn12)c1ccc(OC(F)F)cc1OC(F)F	ERK AVP inh inconclusive, Tau fil binding 13µM
N#CC1=C(N)C(C#N)(C#N)C(c2ccc[nH]2)C2CCCC=C12 (configuration not stated)	ERK AVP inh inconclusive, Caspase-7 inhib inconclusive (no result: Caspase-1 inhib)
